# Laboratory results taken from the supplement of paper PMC6555819.
# Legend:
# Assay in all cases: PBM binding z-score (relative to random genomic background probes); higher = stronger binding; sequences stand for … in GC…GCGATTGACAGCGTAGAATGAAGG
# [1] = system: FXR:RXRa (NR concentration 270 nM, RXRa partner concentration 90 nM)
# Summary of the method: (§1)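 On custom Agilent 4×180K arrays, double-stranded probes with 34-nt variable regions carried direct-repeat seeds, single-nucleotide variants, half-site ablations or random human genomic background. Ligand-free nuclear receptor dimers were applied for 1 h, and binding was read with antibodies against each partner (one per run). Binding z-scores come from regression-normalized fluorescence, with the random background probes as reference.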
# [2] = system: LXRa:RXRa (NR concentration 270 nM, RXRa partner concentration 90 nM)
# Summary of the method: as §1
# [3] = system: LXRa homodimer (NR concentration 270 nM)
# Summary of the method: as §1
# [4] = system: LXRb:RXRa (NR concentration 270 nM, RXRa partner concentration 90 nM)
# Summary of the method: as §1
# [5] = system: LXRb homodimer (NR concentration 270 nM)
# Summary of the method: as §1
# [6] = system: PPARa:RXRa (NR concentration 270 nM, RXRa partner concentration 90 nM)
# Summary of the method: as §1
# [7] = system: PPARg:RXRa (NR concentration 180 nM, RXRa partner concentration 90 nM)
# Summary of the method: as §1
# [8] = system: PPARg:RXRa 270nM:90nM, anti-RXR (NR concentration 270 nM, RXRa partner concentration 90 nM)
# Summary of the method: as §1
# [9] = system: PPARg:RXRa 30nM:10nM, anti-RXR (NR concentration 30 nM, RXRa partner concentration 10 nM)
# Summary of the method: as §1
# [10] = system: PPARg:RXRa 90nM:30nM, anti-RXR (NR concentration 90 nM, RXRa partner concentration 30 nM)
# Summary of the method: as §1
# [11] = system: PPARg:RXRa DBDmut IVT, anti-RXR (DBD mutation: RXRa K156A/R161A, NR concentration 270 nM, RXRa partner concentration 90 nM)
# Summary of the method: as §1
# [12] = system: PPARg:RXRa IVT, anti-PPARg (NR concentration 270 nM, RXRa partner concentration 90 nM)
# Summary of the method: as §1
# [13] = system: PPARg DBDmut:RXRa IVT, anti-PPARg (DBD mutation: PPARg1 K132A/R137A, NR concentration 270 nM, RXRa partner concentration 90 nM)
# Summary of the method: as §1
# [14] = system: PPARg DBDmut IVT, anti-PPARg (DBD mutation: PPARg1 K132A/R137A, NR concentration 270 nM)
# Summary of the method: as §1
# [15] = system: PPARg homodimer (NR concentration 180 nM)
# Summary of the method: as §1
# [16] = system: PXR:RXRa (NR concentration 270 nM, RXRa partner concentration 90 nM)
# Summary of the method: as §1
# [17] = system: PXR homodimer (NR concentration 270 nM)
# Summary of the method: as §1
# [18] = system: RARa:RXR (NR concentration 270 nM, RXRa partner concentration 90 nM)
# Summary of the method: as §1
# [19] = system: RARa homodimer (NR concentration 270 nM)
# Summary of the method: as §1
# [20] = system: RARb:RXRa (NR concentration 270 nM, RXRa partner concentration 90 nM)
# Summary of the method: as §1
Sequence,PBM binding z-score [1],PBM binding z-score [2],PBM binding z-score [3],PBM binding z-score [4],PBM binding z-score [5],PBM binding z-score [6],PBM binding z-score [7],PBM binding z-score [8],PBM binding z-score [9],PBM binding z-score [10],PBM binding z-score [11],PBM binding z-score [12],PBM binding z-score [13],PBM binding z-score [14],PBM binding z-score [15],PBM binding z-score [16],PBM binding z-score [17],PBM binding z-score [18],PBM binding z-score [19],PBM binding z-score [20]
CGAACAAGGTCAAGGACAGTGAATCTCCGCACGC,7.13,5.06,0.53,3.78,0.377,5.74,5.98,5.82,2.42,4.59,4.85,4.49,1.31,0.251,2.38,3.97,0.628,4.74,0.971,5.2
CCGACTGGGGCAAGGTTACCACAACGCACAGCCA,0.0767,0.351,-0.32,0.671,-1.11,1.98,2.91,3.54,1.2,2.55,3.33,3.56,0.0122,-0.719,-0.214,0.24,-0.209,0.76,0.366,1.61
CATACAGGGTCAGCTAGGCCTGAGTAGGGACGGC,4.59,2.64,-0.384,1.79,0.0921,4.12,3.11,2.94,0.751,1.89,1.1,2.26,0.675,-0.0533,1.27,1.8,-0.411,3.27,0.583,3.86
ACTAGTTGGTCAGCTTAGGTCACACACAATTCGG,1.75,1.6,1.42,1.82,0.877,1.97,1.07,1.05,0.166,0.931,1.43,1.87,0.8,0.659,1.88,2.67,0.251,2.57,1.13,2.65
CCTAGCTGGCCAATCTGGGTCACTCAAGGCTTGA,0.656,0.35,-0.714,0.665,-1.32,2.6,1.43,1.89,-0.389,1.26,3.93,4.25,-0.85,-1.11,-0.162,0.708,-0.934,1.02,-1.02,1.09
TCTATTCGTTGATTAGGGCAACCGAAACAGCGGA,0.77,0.642,-0.323,0.409,0.94,0.827,0.127,1.93,3.6,2.72,1.61,1.69,1.2,0.685,0.326,0.454,0.0175,0.417,-0.0226,0.637
GCTAGCAGACCATTTGGGTCACTCAATGACGGGC,-0.199,-0.301,-0.619,-0.213,-1.15,0.904,0.52,-0.0173,-0.573,-0.229,0.216,0.941,-0.491,-0.941,-0.202,0.0959,-0.826,0.598,-0.667,0.935
AGAATGAGGTTACCAAAAATCAGGGAAACGCTTG,1.63,2.73,-0.193,1.54,-0.426,3.2,2.49,2.98,0.857,2.25,4.5,3.48,1.31,0.817,0.553,1.04,-0.0178,1.76,0.389,2.08
ATCTCTAGGTAAGACTCAGTTCAGTGTAGAACGC,0.302,0.547,0.708,0.286,0.886,0.0925,-0.0106,0.309,0.182,0.398,2.3,1.23,0.993,0.824,1.01,1.15,1.68,0.389,1.23,0.291
TCTCGGAGGACACGAAGGTCAGTGCTTTCCAGAG,1.02,1.19,-0.141,0.731,-0.921,1.59,0.156,1.49,2.2,1.94,1.42,1.08,-0.7,-0.641,0.926,1.54,0.566,1.52,-0.39,3.29
CCTAGCAGACCAGGGTCACTCAAGCATTTCGCTT,2.1,1.88,-0.131,2.25,-0.581,3.23,0.556,1.21,-0.525,0.444,-0.221,0.416,-0.792,-1.1,0.914,2.63,-0.0947,3.3,-0.0324,2.32
AGAATGAGGTTAAGATGAGGGAAACAGAATACAT,2.41,2.35,0.0375,1.84,0.124,3.52,2.55,2.24,1.31,1.78,2.68,2.39,1.61,0.526,0.984,1.35,0.581,2.22,0.74,1.95
AGAATGAGATTAAGATCAGGGAAACAGAATACAT,-0.282,-0.601,-0.0604,-0.466,-0.594,-0.494,0.75,-0.304,0.17,-0.228,-0.828,-0.427,0.0625,0.018,0.131,-0.366,0.121,-0.347,-0.129,-1.06
GATACAGGGTCAGCTAGAGTCCAGAGTATGGAAA,4.63,2.73,-0.197,2.46,-0.266,4.62,3.75,3.12,0.896,1.87,1.24,2.05,0.791,0.0344,1.83,4.14,-0.0221,4.01,0.0956,3.84
CGAACTAGGTCATGCAGGACAGTGAATACATTGA,3.87,2.17,0.149,1.88,-0.2,4.66,7.65,6.21,3.69,5.66,8.05,8.18,3.1,1.2,1.1,1.34,0.687,1.97,0.243,3.92
ATCTCTAGGTAAAGATAGTTCAGTAAATGCAAAT,0.492,4.09,0.589,1.27,0.936,0.78,0.749,0.691,0.403,0.563,1.89,1.77,1.18,0.812,0.801,1.14,0.936,0.952,1.67,0.706
GATACAGGGTCAGGTAGAGGCCAGAGTATGGAAA,4.61,2.74,-0.128,2.58,-0.154,4.6,3.75,3.23,0.959,2.07,0.739,2.45,0.9,0.631,2.28,2.96,0.741,3.47,1.29,4
CGTCAAAGCTCAAGGTAACGTAACAGAAAGCAGC,-0.214,-0.485,-0.372,-0.335,-0.863,-0.0672,0.521,-0.193,0.0179,0.133,0.0198,-0.221,-1.47,-0.249,-0.421,-0.257,-0.303,0.0827,-0.0827,-0.0501
CCTAGCAGGCTAGGGTCACTCAAGCATTTCGCTT,2.86,2.4,-0.638,2.55,-0.881,3.67,0.643,1.87,-0.254,0.841,0.26,0.393,-1.9,-1.59,1.58,3.3,-0.41,4.27,-0.0687,2.89
TCTCGGAGGACACGAAAGGTCCGAGCTCGACATC,0.78,0.222,-0.359,-0.21,-0.97,0.254,0.0516,0.627,1.98,1.28,1.48,-0.219,-0.586,-0.37,-0.226,0.0287,-0.785,0.412,-1.1,1.47
GCTTGTAGATCAAGGTGAAGAAAGACTAAGCTAA,-0.249,-0.317,-0.489,-0.225,-0.819,0.597,0.122,0.939,0.103,0.281,1.63,1.6,-0.514,-0.503,-0.575,-0.352,-0.243,-0.339,-0.424,0.0933
ACTATTTGGTCAGCTGAGGTCACACACAATTCGG,3.54,3.48,2.98,3.81,1.88,3.9,1.86,2.4,0.852,1.66,1.59,2.69,1.5,1.46,2.9,5.26,1.97,4.3,1.66,3.65
ACAGACAGGTGAGCGAAGGTAACTCAGCTGGACG,-0.11,-0.471,-0.638,-0.645,-0.759,0.0839,0.737,-0.0383,-0.389,0.269,0.465,0.783,0.567,-0.608,-0.706,-0.51,-0.963,0.056,-0.65,0.608
CAAACTAGGTCATCCAGGACAGTGAATACATTGA,4.46,3.23,1.22,2.51,0.932,5.12,8.08,6.82,4.42,6.36,8.23,8.47,4.2,2.88,2.69,2.23,1.49,2.85,1.49,3.84
CCTAGCAGGCCAAGGTCACTCAAGCATTTCGCTT,3.06,2.72,0.474,2.51,-0.42,3.34,1.14,2.44,-0.0507,1.65,2.14,1.93,-1.42,-0.849,1.92,3.35,0.64,3.65,0.757,3.55
ATCGAAAGGTCGTGAGGAGAGTATACAGAAAGGC,5.47,4.45,0.57,3.32,1.13,4.93,3.66,4.22,1.53,2.94,0.395,1.64,1.22,1.09,2.69,3.21,0.666,4.09,0.902,3.91
